Screening results deposited in PubChem BioAssay by The Scripps Research Institute Molecular Screening Center.
Rows were chosen to be rich in hits. Some 1.3% of all compounds tested hit in one or more screens of this group.
Fam108B counter – mouse Fam108B serine hydrolase inhibitors, primary screen, counter-screen for RBBP9 inhibitor project, biochemical, fluorescence polarization. recombinant Fam108B, FP-Rh probe fluorescence polarization. hit rate 0.33% among 300,000. inhibition, % at 9.51 µM;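 active = inhibition above the screen mean inhibition plus 3 SD, computed separately per campaign, cut at about 18% in these data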;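 also: inhibitors lower polarization as less probe binds the enzyme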
PME-1 primary – PME-1 inhibitors via competitive probe labeling, primary screen, biochemical, fluorescence polarization, FP-Rh probe, HTS; inhibition, % at 5.9 µM; Protein phosphatase methylesterase 1 (Homo sapiens), Q9Y570; recombinant PME-1; AID 2130, 2009; hit rate 0.53% among 320,000;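 active = inhibition above the campaign mean of all compounds plus 3 SD, cut at about 26% in these data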;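 also: competitive labeling of PME-1 active site by serine hydrolase directed probe; 0% = PME-1 with DMSO and 100% = wells lacking PME-1 enzyme; inhibitors block probe labeling so polarization falls and inhibition rises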
PREPL inhibitor – PREPL enzyme inhibitors, primary screen, biochemical, fluorescence polarization | hit rate 0.68% among 320,000 | inhibition, % at 5.96 µM | recombinant PREPL, fluorescence polarization activity-based probe | Prolyl endopeptidase-like (Homo sapiens), Q4J6C6; in the data active = inhibition above about 43%;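 also: 0% = enzyme with DMSO and 100% = wells lacking enzyme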
LYPLA1 inh – LYPLA1 inhibitors, primary screen, counter-screen for PME1 inhibitor project, biochemical, fluorescence polarization, FP-Rh probe ABPP. Acyl-protein thioesterase 1 (Homo sapiens), O75608. recombinant LYPLA1. inhibition, % at 5.9 µM. hit rate 0.16% among 320,000;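 active = inhibition above the mean of all tested compounds plus 3 SD, set per campaign, cut at about 14% in these data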;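 also: inhibitors block serine hydrolase probe labeling of LYPLA1 so polarization falls; 0% = enzyme with DMSO and 100% = wells lacking LYPLA1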
Target sequence (O75608 whole entry, looked up): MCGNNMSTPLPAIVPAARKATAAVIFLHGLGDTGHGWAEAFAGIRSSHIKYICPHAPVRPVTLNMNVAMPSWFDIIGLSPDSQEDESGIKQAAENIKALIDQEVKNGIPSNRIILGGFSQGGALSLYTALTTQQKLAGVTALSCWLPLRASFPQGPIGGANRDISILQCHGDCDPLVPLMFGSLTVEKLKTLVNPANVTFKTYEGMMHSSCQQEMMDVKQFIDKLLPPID
LYPLA2 counter – LYPLA2 inhibitors, primary screen, counter-screen for PME1 inhibitor project, biochemical, fluorescence polarization, FP-Rh probe ABPP. Acyl-protein thioesterase 2 (Homo sapiens), O95372. recombinant LYPLA2. inhibition, % at 5.9 µM. hit rate 0.38% among 320,000;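 active = inhibition above the screen-wide mean plus 3 SD, limit set per campaign, cut at about 26% in these data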;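 also: 0% = LYPLA2 with DMSO and 100% = wells lacking LYPLA2 enzyme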
Target sequence (O95372 whole entry, looked up): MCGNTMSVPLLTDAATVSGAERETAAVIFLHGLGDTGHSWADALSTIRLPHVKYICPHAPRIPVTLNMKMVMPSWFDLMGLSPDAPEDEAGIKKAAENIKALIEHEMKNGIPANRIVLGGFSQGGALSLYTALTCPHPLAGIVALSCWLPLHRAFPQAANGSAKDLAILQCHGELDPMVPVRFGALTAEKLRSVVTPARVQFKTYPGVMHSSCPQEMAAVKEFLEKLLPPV
LYPLA1 conf – LYPLA1 inhibitors, retest, confirmation, counter-screen for PME1 inhibitor project, biochemical, fluorescence polarization, FP-Rh probe ABPP. shares compounds with LYPLA1 inh. recombinant LYPLA1. inhibition, % at 5.9 µM. hit rate 69% among 480;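 active = mean inhibition across replicates above the hit cutoff set in the primary screen, cut at about 15% in these data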;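 also: loss of FP-Rh probe labeling of LYPLA1 seen as lower polarization; 0% = LYPLA1 with DMSO and 100% = wells lacking LYPLA1 enzyme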
An asterisk follows results filed as active; . = no result shown; + = active, no number.

SMILES	Fam108B counter	PME-1 primary	PREPL inhibitor	LYPLA1 inh	LYPLA2 counter	LYPLA1 conf
COc1cc2[nH]c(=O)n(CCC(=O)N3CCc4ccccc4C3)c(=O)c2cc1OC	1	-1	5	2	7	.
CN(CC(=O)Nc1ccccc1Br)C(=O)CNC(=O)c1ccco1	4	-3	-4	0	-2	.
O=C(COc1ccc2ccccc2c1)NCC1CCCO1 (stereo not drawn)	-5	1	5	-3	-4	.
CN(C(=O)c1ccco1)c1nc2c(s1)CCCC2	-1	1	1	9	0	.
O=C1CCN(C(=O)/C=C/c2ccccc2)c2ccccc21	-1	0	-8	15*	13	23*
CSC(=NC#N)N1CCN(c2ccc(Cl)cc2)CC1	-5	0	1	17*	6	19*
CC(=O)Nc1ccc(S(=O)(=O)Nc2ccc(Cc3ccncc3)cc2)cc1	4	0	-1	41*	9	54*
O=C(CN1CCN(C(=O)c2ccco2)CC1)Nc1cc(Cl)ccc1Cl	2	7	3	82*	16	85*
Nc1cc(=O)[nH]c(SCC(=O)Nc2ccc(Cl)c(Cl)c2)n1	4	-13	-25	15*	-1	21*
CCc1cc2c(N=Nc3c(O)[nH]c4ccccc34)ncnc2s1	3	8	4	0	-9	.
CC(=O)c1cccc(NC(=O)COc2ccc(S(=O)(=O)N3CCCCC3)cc2)c1	-4	-4	13	0	7	.
CCN(CC)S(=O)(=O)c1cccc(-c2nnc(SCCOc3ccccc3)o2)c1	-6	-10	5	41*	1	51*
O=C(CN1CCN(C(=O)c2ccco2)CC1)Nc1ccccc1-c1ccccc1	5	0	11	2	2	.
Cc1cccc(OCc2n[nH]c(=S)n2Cc2ccccc2)c1	-2	-2	-25	-2	10	.
Cc1cc(C)c2oc(C(=O)N3CCN(Cc4ccccc4)CC3)cc(=O)c2c1	-4	3	-9	21*	-6	26*
CC1CCCC(C)N1C(=O)COC(=O)Cc1c[nH]c2ccccc12 (stereo not drawn)	5	5	0	-10	-10	.
O=C(CN1CCN(C(=O)c2ccccc2)CC1)Nc1cc(S(=O)(=O)N2CCCC2)ccc1Cl	.	15	8	78*	10	81*
CC(=O)c1ccc(N2CCN(C(=O)Nc3ccc(F)cc3)CC2)cc1	1	3	2	2	2	.
O=C(O)c1cccc(N/N=C/c2cc(Br)cc(Br)c2O)c1	18	58*	20	24*	14	20*
COc1ccc(CCNC(=O)CCc2ccc(S(=O)(=O)NCC(C)C)cc2)cc1OC	1	9	-3	-3	1	.
CCOc1ccc(NC(=S)NC(=O)c2c(Br)cnn2C)c([N+](=O)[O-])c1	-2	2	5	18*	21	59*
COc1cc(NC(=O)Nc2ccc(Cl)c(Cl)c2)c(C(=O)O)cc1OC	5	18	10	20*	9	18*
Cc1ccc(Cc2ccc(C(=O)NNC(N)=S)o2)cc1	-1	-1	-3	0	1	.
O=C1C(Cc2c[nH]c3ccccc23)NC(=S)N1Cc1ccccc1 (stereo not drawn)	4	2	-40	38*	-7	1
CC(=O)N1CCN(c2ccc(NC(=O)c3cc4ccccc4o3)cc2)CC1	1	-5	11	4	8	.
Cc1ccc([N+](=O)[O-])c(OCCCN2CCC(Cc3ccccc3)CC2)c1	1	-5	7	36*	27*	52*
CC(C)Sc1nnc([C@H](Cc2c[nH]c3ccccc23)NC(=O)OC(C)(C)C)o1	1	-6	-12	46*	5	2
c1ccc(-c2nnc(OCC3CCCO3)c3ccccc23)cc1 (stereo not drawn)	4	1	14	1	-1	.
Cc1nc2c(C(=O)NCCc3ccccc3Cl)c[nH]n2c(=O)c1Cl	11	12	12	18*	13	16*
